From PubChem BioAssay AID1159580 (chemical genetic matrix, 2015)
“And” between values parts separate entries of the source, which are not always exact repeats. Identical values can stand only once. About 2,000 (36%) of roughly 5,500 compounds were called active. Not shown: some 18% with an inconclusive outcome. Cut-off read from the data, not from the text of the source: active = normalized growth mostly below about 0.91 (no sharp cut-off); inconclusive = no clear call, values can overlap the other calls; inactive = mostly above about 0.92. The list shows a part of the results.

Assay: chemical genetic growth profiling, strain panel (AID 1159580);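 note: tested at 20 µM; growth read once vehicle control cultures reached saturation at 30 °C; 1 = growth at the plate median or of vehicle wells; lower values mean less growth of the strain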
Settings: S. cerevisiae deletion strains, growth OD

Measured: normalized growth

Cc1cccc(C)c1OCC(C)N (stereo not drawn)
inactive: locus YAL013W, strain DEP1, hits give low values 0.993 | locus YAL021C, strain ccr4, hits give low values 0.986 | locus YAL026C, strain drs2, hits give low values 1.01 | locus YAL030W, strain snc1, hits give low values 1 | locus YAL040C, strain CLN3, hits give low values 0.998 | locus YBL061C, strain skt5, hits give low values 1 | locus YBR009C, strain hhf1, hits give low values 1.01 | locus YBR021W, strain FUR4, hits give low values 0.997 | locus YBR023C, strain chs3, hits give low values 1 | locus YBR171W, strain sec66, hits give low values 1.02 | locus YBR229C, strain ROT2, hits give low values 0.998 | locus YBR231C, strain swc5, hits give low values 1.02 | locus YBR279W, strain paf1, hits give low values 1.01 | locus YCL011C, strain gbp2, hits give low values 1 | locus YCL016C, strain dcc1, hits give low values 1.01 | locus YCL029C, strain bik1, hits give low values 0.987 | locus YCL061C, strain MRC1 (second series), hits give low values 0.997 | locus YCL061C, strain MRC1, hits give low values 1.01 | locus YCL069W, strain vba3, hits give low values 1.01 | locus YCR088W, strain abp1, hits give low values 1 | locus YDL005C, strain med2, hits give low values 1.01 | locus YDL035C, strain GPR1, hits give low values 1 | locus YDL040C, strain nat1, hits give low values 1.01 | locus YDL074C, strain BRE1, hits give low values 1.05 | locus YDL101C, strain DUN1, hits give low values 1.02 | locus YDL134C, strain PPH21, hits give low values 0.983 | locus YDL185W, strain tfp1, hits give low values 0.95 | locus YDL192W, strain arf1, hits give low values 0.991 | locus YDR001C, strain nth1, hits give low values 1 | locus YDR069C, strain doa4, hits give low values 1.01 | locus YDR101C, strain arx1, hits give low values 0.996 | locus YDR137W, strain rgp1, hits give low values 1.01 | locus YDR159W, strain sac3, hits give low values 1.01 | locus YDR162C, strain NBP2, hits give low values 0.979 | locus YDR195W, strain ref2 0.998 | locus YDR297W, strain sur2, hits give low values 1.01 | locus YDR318W, strain mcm21, hits give low values 0.99 | locus YDR334W, strain swr1, hits give low values 1.01 | locus YDR335W, strain msn5, hits give low values 1.01 | locus YDR363W, strain ESC2, hits give low values 0.97 | locus YDR388W, hits give low values 1.01 | locus YDR392W, strain spt3, hits give low values 1.01 | locus YDR502C, strain sam2, hits give low values 1 | locus YEL003W, strain gim4, hits give low values 1.01 | locus YEL037C, strain rad23, hits give low values 0.992 | locus YEL061C, strain CIN8 (second series), hits give low values 1 | locus YEL061C, strain CIN8, hits give low values 0.991 | locus YER002W, strain NOP16, hits give low values 1.01 | locus YER015W, strain faa2, hits give low values 1.02 | locus YER016W, strain bim1, hits give low values 1.01 | locus YER110C, hits give low values 0.98 | locus YER111C, strain swi4, hits give low values 1.02 | locus YER155C, strain BEM2 (second series), hits give low values 1.02 | locus YER155C, strain BEM2, hits give low values 0.999 | locus YER167W, strain BCK2, hits give low values 1.01 | locus YFR010W, strain ubp6, hits give low values 1.02 | locus YGL078C, strain dbp3, hits give low values 0.977 | locus YGL086W, strain mad1, hits give low values 1.01 | locus YGL167C, strain pmr1, hits give low values 1 | locus YGL173C, strain kem1, hits give low values 1.02 | locus YGL227W, strain vid30, hits give low values 1.01 | locus YGL240W, strain doc1, hits give low values 1.02 | locus YGL248W, strain PDE1, hits give low values 1.01 | locus YGL253W, strain hxk2, hits give low values 1.01 | locus YGR135W, strain pre9, hits give low values 0.975 | locus YGR252W, strain gcn5, hits give low values 1.01 | locus YHR013C, strain ard1, hits give low values 1.01 | locus YHR027C, strain rpn1, hits give low values 1.01 | locus YHR030C, strain SLT2, hits give low values 0.977 and 0.988 | locus YHR079C, strain IRE1 (second series), hits give low values 0.983 | locus YHR079C, strain IRE1, hits give low values 0.994 | locus YHR094C, strain hxt1, hits give low values 0.999 | locus YHR129C, strain ARP1, hits give low values 0.999 | locus YHR142W, strain chs7, hits give low values 1 | locus YHR200W, strain rpn10, hits give low values 0.973 | locus YIL066C, strain RNR3, hits give low values 1.01 | locus YIL073C, strain SPO22, hits give low values 0.862 | locus YIL125W, strain kgd1, hits give low values 0.995 | locus YIR030C, strain dcg1, hits give low values 0.987 | locus YJL092W, strain hpr5, hits give low values 1.01 | locus YJL095W, strain BCK1 (second series), hits give low values 1 | locus YJL095W, strain BCK1, hits give low values 1.05 and 0.977 | locus YJL115W, strain asf1, hits give low values 1.01 | locus YJL129C, strain trk1, hits give low values 1.02 | locus YJL134W, strain LCB3, hits give low values 0.987 | locus YJL154C, strain vps35, hits give low values 1.01 | locus YJL164C, strain tpk1, hits give low values 1.01 | locus YJL166W, strain qcr8, hits give low values 1 | locus YJL168C, strain set2, hits give low values 0.997 | locus YJL187C, strain SWE1 (second series), hits give low values 1.01 | locus YJL187C, strain SWE1, hits give low values 1 | locus YJR043C, strain POL32, hits give low values 1 | locus YJR066W, strain TOR1, hits give low values 0.96
